Source: PubChem
In the library only some 3.9% were active in any assay of this set; here they are far more common.
Wnt act: activates Wnt/beta-catenin signaling in a reporter cell assay | activator, plate reader | activation, % at 9.35 µM | hit rate 1.2% among 300,000 | AID 743398; in the data active = activation above about 30%, passing the limit was not always enough; inconclusive = no clear call, values can overlap the other calls;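 also: 0% = neutral control wells and 100% = positive control wells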
MITF TRPM1 HTS: increases MITF-driven TRPM1 promoter luciferase signal | SK-MEL-5 TRPM1-promoter luciferase, 24 h; % of positive control, neutral wells = 0 | activation, % at 12.5 µM | hit rate 0.75% among 300,000 | AID 588334;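 active = mean activation of at least 80% with every replicate also reaching 80%; inconclusive = mean reaches 80% but some replicate falls short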;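 also: 0% = neutral control wells and 100% = parthenolide positive control wells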
esBAF inh: inhibitors of esBAF chromatin remodeling in mouse ES cells. Bmi1-luciferase knock-in reporter, 24 h; 100% = twice the neutral-well signal. reporter increase, % at 12.5 µM. hit rate 2% among 350,000. AID 602393; in the data active = activation above about 40%; inconclusive = no clear call, values can overlap the other calls;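 also: 0% = median of the plate's neutral control wells and 100% = double that signal; a rise in the Bmi1 reporter signal indicates esBAF inhibition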
HSF-1 act: increases HSF-1 driven luciferase reporter signal; NIH3T3-HGL HSF-1 luciferase reporter, MG132, 8 h; 100% = twice DMSO control signal; hit rate 1.7% among 300,000; activation, % at 9 µM; AID 504408;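 active = mean replicate activation of at least 50% with a set share of replicates each reaching 50%; inconclusive = only one of those two conditions met; inactive = mean below 50% and too few replicates reaching it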;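 also: 0% = median of the neutral control wells and 100% = twice that signal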
HSF1 inhib: HSF1 inhibition. NIH3T3-HGL HSE-luciferase, MG132-induced, luminescence 8 h; stronger effect = lower value. activity change, negative = inhibition, % at 7.5 µM (by protocol). hit rate 0.77% among 300,000;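 active = more than half of replicate wells show activity change below -50%, luminescence cut by over half; inconclusive = some wells, but at most half, below -50%; inactive = no replicate well below -50%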;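 also: luciferase reports HSF-1 transcriptional activity via heat shock element; 0% = median of DMSO wells and -100% = zero luminescence signal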
Numbers without * were called inactive; ? = inconclusive; . = no result shown.

SMILES | Wnt act | MITF TRPM1 HTS | esBAF inh | HSF-1 act | HSF1 inhib
Fc1ccc(-c2nc3nc4ccccc4nc3n2Cc2ccco2)cc1 | ? | 37 | 64* | 36 | 23
O=C(NCC1CCCCC1)c1cc2ccccc2cc1O | 17 | 29 | 54* | 16 | 9
Cc1ccccc1Nc1nc(N)nc(CN(C)c2ccccc2)n1 | . | 29 | 47* | -12 | -5
CC(C)CC#Cc1cnc2c(c1)C(=O)N([C@@H](C)CO)C[C@@H](C)[C@H](CN(C)C(=O)c1cccc(F)c1)O2 | . | . | 4 | . | .
CCCn1c(=O)c(C(=O)Nc2ccccc2N)c(O)c2ccccc21 | 1 | . | 43* | . | .
COc1ccc(NC(=O)N(C)C[C@@H]2Oc3ncc(C#Cc4ccc(C(F)(F)F)cc4)cc3C(=O)N([C@H](C)CO)C[C@@H]2C)cc1 | . | . | -1 | . | .
CCOC(=O)c1c(NC(=S)Nc2ccccc2)sc2c1CCN(CC)C2 | -1 | 6 | 3 | -5 | -3
Clc1ccccc1-c1nc(-c2cccnc2)no1 | . | 3 | 24 | 32 | 13
CCc1cccc(NC(=O)c2cccc(S(=O)(=O)N3CCN(C)CC3)c2)c1 | -2 | -6 | -1 | 78* | 33
COc1ccc(C(=O)Cn2c(C)nc([N+](=O)[O-])c2Br)cc1 | -3 | -4 | 0 | 172* | 97
CC(C)C(=O)NNc1nc2ccccc2s1 | 16 | 78 | 92* | 34 | 7
Cc1ccc(NC(=O)C2CCCN(c3nccc(C)n3)C2)c(C)c1 (centres undefined) | -1 | -9 | 5 | ? | 11
COCCN1Cc2cc3cc(C)ccc3nc2SC1=Nc1cccc(OC)c1 | -2 | 8 | 49* | -1 | 3
Clc1ccccc1CSc1nc2ccncc2[nH]1 | 39* | 67 | ? | 27 | 13
COc1cc(O)c2c(c1)OC(c1ccc(O)cc1)CC2=O (centres undefined) | -2 | 13 | 1 | 27 | 26
O=C(Nc1ccccc1F)N[C@H]1CC[C@H](CCNC(=O)C2CC2)O[C@H]1CO | . | . | -1 | . | .
C[C@H](CO)N1C[C@H](C)[C@H](CN(C)C(=O)Nc2ccc(F)cc2)OCCCC[C@H](C)Oc2ccc(NC(=O)CCCN(C)C)cc2C1=O | . | . | 8 | . | .
Cc1ccc(NC(=S)c2nc3ccccc3s2)cc1 | 0 | -5 | -19 | -70 | -65*
C[C@@H]1CN([C@H](C)CO)C(=O)c2cc(NS(=O)(=O)c3cccs3)ccc2O[C@@H](C)CCCCO[C@@H]1CN(C)Cc1ccc(C(=O)O)cc1 | . | . | 1 | . | .
Cc1noc(C)c1NC(=O)Nc1cccc2c1O[C@H](CN(C)C(=O)Nc1cccc3ccccc13)[C@H](C)CN([C@H](C)CO)C2=O | . | . | 3 | . | .
CCCNC(=O)N1C[C@@H](C)[C@@H](OC)CN(C)C(=O)c2ccc(NS(C)(=O)=O)cc2OC[C@@H]1C | . | . | 3 | . | .
Cc1cc(NC(=S)NC(=O)C2CC2)ccc1Br | ? | 32 | 64* | 31 | 15
Cc1ccccc1NC(=O)c1ccc(CSc2ncccn2)cc1 | 4 | 35 | 46* | 10 | 13
Cc1c(Cl)cccc1NC(=O)CCCN1C(=O)c2cccnc2C1=O | 34* | 8 | 5 | 2 | 1
C/C=C/c1cnc2c(c1)C(=O)N([C@@H](C)CO)C[C@H](C)[C@H](CN(C)C(=O)Nc1ccc(F)cc1)O2 | . | . | 2 | . | .
SMILES | Wnt act | MITF TRPM1 HTS | esBAF inh | HSF-1 act | HSF1 inhib
Cc1cc(OCc2cc(C(=O)N(C)C3CCOCC3)no2)cc(C)c1Cl | 30 | 63 | 61* | 31 | 21
CC(C)C#Cc1ccc2c(c1)O[C@H](CN(C)C)[C@H](C)CN([C@H](C)CO)S2(=O)=O | . | . | 6 | . | .
CCCOC(=O)CN1C(=O)c2ccc(C(=O)OCCC)cc2C1=O | . | -9 | -3 | 4 | -3
CN1C(=O)SC(Nc2ccccc2)C1=O (centres undefined) | . | 10 | 3 | 4 | -11
Cc1ccc(S(=O)(=O)N2C[C@@H](O)COC[C@@H]3O[C@H](CC(=O)NCc4ccc5c(c4)OCO5)CC[C@H]32)cc1 | . | . | 2 | . | .
NC(=O)CCN1CCN(CCOC2Cc3cc(Cl)ccc3Sc3ccccc32)CC1 (centres undefined) | . | 17 | . | 59* | 20
CCC(=O)Nc1ccc2c(c1)C(=O)c1ccccc1C2=O | . | 12 | ? | 32 | 20
CCOC(=O)c1ccc(N2CC(O)=C(c3nc4ccccc4c(=O)[nH]3)C2=N)cc1 | . | 5 | 7 | -4 | -6
CCOC(=O)C(C)Sc1ncnc2c1nnn2-c1ccc(F)cc1 (centres undefined) | . | 5 | 8 | 47 | 31
Cc1cc(C)c2cc(CN(Cc3ccco3)C(=S)NCC3CCCO3)c(=O)[nH]c2c1 (centres undefined) | -2 | 2 | . | 299* | 193
N#C[C@H]1[C@@H](c2ccccc2)[C@H](CO)N1C(=O)C1CCCC1 | . | . | -5 | . | .
O=C(C[C@H]1C[C@@H]2c3cc(NC(=O)CC4CC4)ccc3O[C@@H]2[C@@H](CO)O1)NCc1ccccc1 | . | . | -3 | . | .
Cc1ccc(S(=O)(=O)Nc2cccc3cccnc23)c([N+](=O)[O-])c1 | 15 | -88 | -21 | 220* | 161
O=C(Nc1ccccc1)N1CC=C(c2ccc(F)cc2)CC1 | . | 103* | 61* | 33 | 21
CN(C)c1ccc(C=C2C=Cc3ccccc32)cc1 | 0 | 35 | -11 | . | .
O=C(C[C@@H]1CC[C@@H]2[C@H](COC[C@@H](O)CN2C(=O)Nc2cccc(F)c2)O1)NCc1ccccc1F | . | . | 25 | . | .
O=C(Nc1ccc(N2CCCC2)cc1)c1ccc(Br)o1 | . | 84* | -4 | 5 | -10
Cc1ccc(C(=O)/C=C/Nc2ccccc2C(N)=O)cc1 | 39* | 1 | -1 | 42 | 21
CCOc1cc(C(=S)N2CCOCC2)ccc1OS(=O)(=O)c1ccc(OC)cc1 | -4 | . | 5 | -83 | -78*
CN(C)c1ccc(NS(=O)(=O)c2cc(Cl)ccc2Cl)cc1 | 4 | 3 | . | -61 | -56*
COc1ccc(Nc2nc(N)nc(CSC(=S)N3CCOCC3)n2)cc1 | 9 | 30 | 49* | 20 | 6
Brc1ccc(CSc2nnc3ccccn23)cc1 | 9 | 40 | ? | 58* | 13
CN1CCN(c2ccc(Nc3ccnc4cc(Cl)ccc34)cc2)CC1 | -1 | . | -10 | 52* | 22
COC(=O)CCC(=O)Nc1nccs1 | -1 | 5 | 3 | 3 | -4
Cc1ccc(O)c(C(=O)CC(=O)c2ccc(Cl)cc2)c1 | 7 | . | 35 | 29 | 22
SMILES | Wnt act | MITF TRPM1 HTS | esBAF inh | HSF-1 act | HSF1 inhib
COC(=O)c1ccc(CN2C(=O)NC3(CCCCC3)C2=O)cc1 | 17 | 50 | 72* | 24 | 15
COc1ccc2c(CC(=O)N3CCc4ccccc43)coc2c1 | . | 111* | . | 104* | 76
O=C(Nc1ccc2c(c1)OCCO2)C(c1ccncc1)n1c(=O)c(-c2cc3ccccc3[nH]2)nc2ccccc21 (centres undefined) | 53* | . | . | . | .
O=C(NCc1ccncn1)[C@@H]1[C@@H](CO)[C@@H]2Cn3c(ccc(-c4ccncc4)c3=O)[C@@H]2N1CC1CC1 | . | . | 0 | . | .
CN(C(=O)COC(=O)c1cccnc1Cl)C1CCCCC1 | 0 | 50 | 56* | . | .
O=C(CNC(=S)NC(=O)C1CCCCC1)c1ccccc1 | 0 | 87* | 21 | 27 | 21
O=C(CC1CC1)N[C@H]1CC[C@H](CCNS(=O)(=O)c2ccc(F)cc2)O[C@H]1CO | . | . | -7 | . | .
